Results: PubChem BioAssay (Tox21)
Inconclusive results are not listed. Calls of active or inactive are those of the source. The call rests on the fitted dose curve; in most records, active means well fitted curve in the direction sought with a large enough effect in the repeat runs; inconclusive means weak or mixed curves; inactive means no such curve, though single readings can be large; an effect the other way counts as inactive or inconclusive.

How the values were obtained:
[1] = molecular target: Cytochrome P450 2C19 (Homo sapiens) (UniProt P33261); assay: Cytochrome P450 Family 2 Subfamily C Member 19 (CYP2C19) small molecule antagonists: luciferase reporter qHTS assay (AID 1671197); further: nearly all actives have a fitted effect of over 65% in size; on activity change, negative = inhibition: series mostly up to about 120 µM
Sequence of Cytochrome P450 2C19 (Homo sapiens) (P33261 whole entry, looked up): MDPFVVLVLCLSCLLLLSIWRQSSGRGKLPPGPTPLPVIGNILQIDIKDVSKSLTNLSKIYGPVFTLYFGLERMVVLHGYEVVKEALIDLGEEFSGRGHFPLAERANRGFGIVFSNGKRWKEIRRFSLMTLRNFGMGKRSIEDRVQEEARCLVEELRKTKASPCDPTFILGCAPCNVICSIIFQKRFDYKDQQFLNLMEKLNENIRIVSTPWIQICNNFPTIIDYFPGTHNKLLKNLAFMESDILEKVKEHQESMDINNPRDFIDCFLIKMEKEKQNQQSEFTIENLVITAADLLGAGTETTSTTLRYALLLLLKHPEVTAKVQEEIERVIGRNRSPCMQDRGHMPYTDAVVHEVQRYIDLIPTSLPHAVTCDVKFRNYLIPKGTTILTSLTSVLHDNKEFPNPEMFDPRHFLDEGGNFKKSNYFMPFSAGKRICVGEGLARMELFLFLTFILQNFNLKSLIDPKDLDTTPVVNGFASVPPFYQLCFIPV
Method in brief: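 Inhibition of CYP2C19 was scored from loss of luminescence in a P450-Glo proluciferin substrate assay, NADPH-started and run 1 h at 37C, with ketoconazole as positive control.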

[2] = molecular target: Cytochrome P450 2C9 (Homo sapiens) (UniProt P11712); assay: Cytochrome P450 Family 2 Subfamily C Member 9 (CYP2C9) small molecule antagonists: luciferase reporter qHTS assay (AID 1671198); further: nearly all actives have a fitted effect of over 50% in size; on activity change, negative = inhibition: series mostly up to about 120 µM
Sequence of Cytochrome P450 2C9 (Homo sapiens) (P11712 whole entry, looked up): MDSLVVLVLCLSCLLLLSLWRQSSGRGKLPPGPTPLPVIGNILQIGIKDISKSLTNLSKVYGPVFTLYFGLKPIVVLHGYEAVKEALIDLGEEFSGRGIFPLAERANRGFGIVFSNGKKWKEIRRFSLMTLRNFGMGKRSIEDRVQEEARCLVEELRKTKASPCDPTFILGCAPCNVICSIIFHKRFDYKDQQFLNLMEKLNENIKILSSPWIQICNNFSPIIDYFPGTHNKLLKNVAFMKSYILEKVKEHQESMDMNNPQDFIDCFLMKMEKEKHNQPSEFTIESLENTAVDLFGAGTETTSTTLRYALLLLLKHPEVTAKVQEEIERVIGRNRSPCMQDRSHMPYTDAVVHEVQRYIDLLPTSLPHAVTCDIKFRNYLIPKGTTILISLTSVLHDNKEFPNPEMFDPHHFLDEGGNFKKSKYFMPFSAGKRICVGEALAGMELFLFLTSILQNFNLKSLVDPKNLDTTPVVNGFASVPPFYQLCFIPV
Method in brief: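 CYP2C9 activity was measured with a P450-Glo proluciferin substrate. Enzyme–substrate mix was held with compound for 10 min at room temperature, then NADPH regeneration solution was added for 1 h at 37C. Luciferin product was read as luminescence.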

[3] = molecular target: Cytochrome P450 1A2 (Homo sapiens) (UniProt P05177); assay: Cytochrome P450 Family 1 Subfamily A Member 2 (CYP1A2) small molecule antagonists: luciferase reporter qHTS assay (AID 1671199); further: nearly all actives have a fitted effect of over 50% in size; on activity change, negative = inhibition: series mostly up to about 120 µM
Sequence of Cytochrome P450 1A2 (Homo sapiens) (P05177 whole entry, looked up): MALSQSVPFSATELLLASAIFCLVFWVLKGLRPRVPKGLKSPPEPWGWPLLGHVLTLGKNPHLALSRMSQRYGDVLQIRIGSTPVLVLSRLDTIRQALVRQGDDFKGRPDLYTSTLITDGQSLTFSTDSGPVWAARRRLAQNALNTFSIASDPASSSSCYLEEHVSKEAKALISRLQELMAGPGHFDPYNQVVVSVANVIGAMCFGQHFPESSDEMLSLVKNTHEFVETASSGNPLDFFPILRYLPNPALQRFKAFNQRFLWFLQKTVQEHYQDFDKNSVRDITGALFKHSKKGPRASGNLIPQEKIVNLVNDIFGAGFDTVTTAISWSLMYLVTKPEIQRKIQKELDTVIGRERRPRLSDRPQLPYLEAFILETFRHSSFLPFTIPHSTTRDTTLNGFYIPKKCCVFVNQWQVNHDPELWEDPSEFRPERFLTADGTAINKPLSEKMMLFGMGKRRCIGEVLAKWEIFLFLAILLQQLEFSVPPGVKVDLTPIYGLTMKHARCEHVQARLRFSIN
Method in brief: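 Room-temperature CYP1A2 reaction with proluciferin substrate: compounds added from DMSO, 10 min preincubation, NADPH regeneration for 1 h. Luciferin detection reagent then added; luminescence recorded as RLU.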

[4] = molecular target: Voltage-gated inwardly rectifying potassium channel KCNH2 (Homo sapiens) (UniProt Q12809); assay: Human Ether-a-go-go-Related Gene (hERG) channel small molecule antagonists: fluorescence cell-based qHTS assay (AID 1671200); further: nearly all actives have a fitted effect of over 50% in size;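 on activity change, negative = inhibition: hERG-expressing U2OS cells given a thallium stimulus after FluxOR II dye loading; series mostly up to about 77 µM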
Sequence of Voltage-gated inwardly rectifying potassium channel KCNH2 (Homo sapiens) (Q12809 whole entry, looked up): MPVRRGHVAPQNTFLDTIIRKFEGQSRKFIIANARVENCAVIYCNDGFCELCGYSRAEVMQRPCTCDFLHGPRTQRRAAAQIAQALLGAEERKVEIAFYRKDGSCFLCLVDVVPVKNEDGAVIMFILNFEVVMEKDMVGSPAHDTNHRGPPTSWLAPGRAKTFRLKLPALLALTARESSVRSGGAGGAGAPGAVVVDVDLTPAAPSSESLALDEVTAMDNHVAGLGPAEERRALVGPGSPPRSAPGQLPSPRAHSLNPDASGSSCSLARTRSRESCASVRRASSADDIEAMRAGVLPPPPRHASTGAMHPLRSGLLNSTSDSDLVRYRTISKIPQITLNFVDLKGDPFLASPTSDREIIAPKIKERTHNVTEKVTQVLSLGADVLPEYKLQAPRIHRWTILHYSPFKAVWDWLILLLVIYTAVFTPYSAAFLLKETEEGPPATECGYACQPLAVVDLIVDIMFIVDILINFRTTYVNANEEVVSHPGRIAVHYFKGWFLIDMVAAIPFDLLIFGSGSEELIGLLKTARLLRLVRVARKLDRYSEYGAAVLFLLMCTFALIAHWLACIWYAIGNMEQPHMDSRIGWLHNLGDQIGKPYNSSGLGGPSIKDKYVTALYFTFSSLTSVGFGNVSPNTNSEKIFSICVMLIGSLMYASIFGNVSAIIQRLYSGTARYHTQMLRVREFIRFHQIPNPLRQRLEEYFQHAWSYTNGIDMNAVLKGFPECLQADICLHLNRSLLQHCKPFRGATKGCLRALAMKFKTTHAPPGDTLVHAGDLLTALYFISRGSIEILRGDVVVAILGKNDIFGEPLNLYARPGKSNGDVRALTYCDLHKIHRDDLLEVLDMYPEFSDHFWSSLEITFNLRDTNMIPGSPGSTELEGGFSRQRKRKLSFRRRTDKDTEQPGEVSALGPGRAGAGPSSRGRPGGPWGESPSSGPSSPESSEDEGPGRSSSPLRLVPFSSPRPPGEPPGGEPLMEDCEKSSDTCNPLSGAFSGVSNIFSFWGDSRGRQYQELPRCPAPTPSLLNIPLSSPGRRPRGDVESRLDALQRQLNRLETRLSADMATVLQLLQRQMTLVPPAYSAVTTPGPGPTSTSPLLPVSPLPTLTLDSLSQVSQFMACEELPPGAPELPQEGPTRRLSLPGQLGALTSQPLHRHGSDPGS
Method in brief: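 Channel function was assessed by thallium flux. Cells seeded the previous day and kept at 37 C took up FluxOR II dye over 1 h in the dark at room temperature, then sat another 10 min before stimulation.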

[5] = molecular target: Cytochrome P450 3A4 (Homo sapiens) (UniProt P08684); assay: Cytochrome P450 Family 3 Subfamily A Member 4 (CYP3A4) small molecule antagonists: luciferase reporter qHTS assay (AID 1671201); further: nearly all actives have a fitted effect of over 50% in size; on activity change, negative = inhibition: series mostly up to about 120 µM
Sequence of Cytochrome P450 3A4 (Homo sapiens) (P08684 whole entry, looked up): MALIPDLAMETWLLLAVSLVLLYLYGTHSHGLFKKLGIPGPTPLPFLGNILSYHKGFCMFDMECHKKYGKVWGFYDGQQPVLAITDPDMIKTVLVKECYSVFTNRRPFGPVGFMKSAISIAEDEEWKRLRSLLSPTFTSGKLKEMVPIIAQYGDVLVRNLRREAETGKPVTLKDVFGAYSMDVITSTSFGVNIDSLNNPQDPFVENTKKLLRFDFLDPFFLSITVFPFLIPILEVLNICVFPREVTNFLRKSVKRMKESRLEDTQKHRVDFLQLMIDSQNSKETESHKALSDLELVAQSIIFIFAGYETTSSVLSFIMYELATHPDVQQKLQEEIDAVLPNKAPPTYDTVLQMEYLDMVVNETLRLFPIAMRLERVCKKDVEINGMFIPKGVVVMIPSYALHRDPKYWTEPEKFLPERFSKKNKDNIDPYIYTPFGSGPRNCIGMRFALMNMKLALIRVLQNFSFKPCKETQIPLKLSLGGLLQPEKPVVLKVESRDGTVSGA
Method in brief: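 Compounds in DMSO were pin-transferred onto CYP3A4 enzyme-substrate mix and held 10 min at room temperature. NADPH regenerating solution started the reaction for 1 h; luciferin detection reagent stopped it, and luminescence was read after 20 min.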
On the % scale 0 is the no-effect control and ±100 the full control effect; potency means the concentration at half of the fitted maximal effect.

O=C(Nc1ccc2c(c1)Cc1ccccc1-2)C(F)(F)F
active: Potency [1] 17.8 µM | Potency [2] 5.03 µM | Potency [3] 3.56 µM
inactive: Potency [4] | Potency [5]

O=C(Cl)c1cc(Cl)cc(Cl)c1
inactive: Potency [1] | Potency [2] | Potency [3] | Potency [4] | Potency [5]

C=CC(=O)OCCCCCCCCCC
inactive: Potency [1] | Potency [2] | Potency [3] | Potency [4] | Potency [5]

CCOc1ccc2c(c1)C(C)CC(C)(C)N2 (centres undefined)
inactive: Potency [4]
active: Potency [1] 1.26 µM | Potency [2] 14.2 µM | Potency [3] 35.6 µM | Potency [5] 7.96 µM

COc1ccnc2c1CCCCC2S(=O)c1nc2ccccc2[nH]1 (centres undefined)
active: Potency [1] 8.71 µM | Potency [2] 12.3 µM | Potency [3] 13.8 µM
inactive: Potency [4]

Cc1c(Cl)cccc1[N+](=O)[O-]
inactive: Potency [1] | Potency [2] | Potency [3] | Potency [4] | Potency [5]

O=C(N[C@@H](Cc1ccccc1)[C@@H](O)C(=O)N1C[C@@H](O)[C@@H](O)C1)c1cc2cc(Cl)ccc2[nH]1
active: Potency [1] 39.9 µM | Potency [2] 35.6 µM | Potency [3] 28.3 µM
inactive: Potency [4]

CC(C)CCCCCOC(=O)CS
active: Potency [2] 71 µM
inactive: Potency [1] | Potency [3] | Potency [4]

Cc1cccc(C)c1NC(=O)CN1CCCC1
inactive: Potency [1] | Potency [2] | Potency [3] | Potency [4] | Potency [5]

c1ccc(CN(Cc2ccccc2)Cc2ccccc2)cc1
active: Potency [1] 5.64 µM | Potency [2] 31.7 µM | Potency [3] 20 µM | Potency [4] 24.5 µM
inactive: Potency [5]

CO[C@@H]1[C@@H](O[C@@H]2O[C@H](C)[C@@H](O[C@H]3C[C@@](C)(O)[C@@H](O)[C@H](C)O3)[C@H](N(C)C)[C@H]2O)[C@@H](CC=O)C[C@@H](C)[C@@H](O[C@@H]2CC[C@H](N(C)C)[C@@H](C)O2)/C=C/C=C/C[C@@H](C)OC(=O)C[C@H]1OC(C)=O
inactive: Potency [1] | Potency [2] | Potency [3] | Potency [4]

C[Si](C)(C)O[Si](C)(C)O[Si](C)(C)C
inactive: Potency [1] | Potency [2] | Potency [3] | Potency [4] | Potency [5]

S=c1[nH][nH]c(=S)s1
active: Potency [1] 22.4 µM | Potency [2] 20 µM
inactive: Potency [3] | Potency [4] | Potency [5]

C=CC(C)(O)CC/C=C(/C)CCC=C(C)C (centres undefined)
active: Potency [1] 10 µM | Potency [2] 31.7 µM | Potency [3] 39.9 µM
inactive: Potency [4]

CO[C@@H]1COCC[C@@H]1N[C@@H]1CC[C@@](C(=O)N2CCc3ncc(C(F)(F)F)cc3C2)(C(C)C)C1
inactive: Potency [1] | Potency [2] | Potency [3] | Potency [4]

CCCCCCCCOCCCN
active: Potency [1] 2 µM | Potency [2] 28.3 µM | Potency [3] 6.33 µM | Potency [4] 43.6 µM

COc1ccc(/C=C/c2cc(OC)cc(=O)o2)cc1
active: Potency [1] 4.09 µM | Potency [3] 9.15 µM
inactive: Potency [2] | Potency [4] | Potency [5]

O=C1OC(=O)C2CC=CCC12 (centres undefined)
active: Potency [1] 80 µM
inactive: Potency [2] | Potency [3] | Potency [4] | Potency [5]

COc1ccc(/C=C/S(=O)(=O)NC(=O)c2ccc(C)cc2Cl)cc1
active: Potency [2] 17.8 µM
inactive: Potency [1] | Potency [3] | Potency [4] | Potency [5]

COc1ccc(C(=O)Nc2ccccc2)cc1[N+](=O)[O-]
inactive: Potency [4]
active: Potency [1] 35.9 µM | Potency [2] 35.9 µM | Potency [3] 5.68 µM | Potency [5] 35.9 µM

O=C(O)c1ccc(O)c(O)c1
inactive: Potency [4] | Potency [5]
active: Potency [1] 79.6 µM | Potency [2] 35.5 µM | Potency [3] 31.7 µM

CCN(CC)CC(=O)OCC(=O)[C@@]1(O)CC[C@H]2[C@@H]3CCC4=CC(=O)CC[C@]4(C)[C@H]3[C@@H](O)C[C@@]21C
inactive: Potency [1] | Potency [2] | Potency [3] | Potency [4]

CCCCOC(=O)C(C)Oc1ccc(Oc2ccc(C(F)(F)F)cn2)cc1 (centres undefined)
active: Potency [1] 50.2 µM | Potency [2] 22.4 µM | Potency [3] 22.4 µM | Potency [4] 24.5 µM
inactive: Potency [5]

CC(C)CC(C)(C)C
inactive: Potency [4]
active: Potency [1] 20.8 µM | Potency [2] 36.9 µM | Potency [3] 7.37 µM | Potency [5] 32.9 µM

CC(C)(C)NCC(O)COc1ccc(NC(=O)NC2CCCCC2)cc1 (centres undefined)
inactive: Potency [1] | Potency [2] | Potency [3] | Potency [4] | Potency [5]

CCC(CC)C(=O)O
inactive: Potency [1] | Potency [2] | Potency [3] | Potency [4] | Potency [5]

OCC(O)c1ccccc1 (centres undefined)
inactive: Potency [1] | Potency [2] | Potency [4] | Potency [5]

CCCCCC1CCC(=O)O1 (centres undefined)
inactive: Potency [1] | Potency [4] | Potency [5]
active: Potency [2] 89.4 µM

CC(O)CN (centres undefined)
inactive: Potency [1] | Potency [2] | Potency [3] | Potency [4] | Potency [5]

COC=O
inactive: activity change, negative = inhibition [1] 14.6% [at 10.5 µM] | activity change, negative = inhibition [2] -23.5% [at 10.5 µM] | activity change, negative = inhibition [3] -7.2% [at 10.5 µM] | activity change, negative = inhibition [4] -1.77% [at 6.97 µM] | activity change, negative = inhibition [5] 11.4% [at 10.5 µM]

CCOC(C)OCC
inactive: Potency [2] | Potency [3] | Potency [4] | Potency [5]
active: Potency [1] 69 µM

FC(F)(Cl)C(F)(Cl)Cl
inactive: Potency [1] | Potency [2] | Potency [4] | Potency [5]

CCC(=O)O[C@@H]1C[C@H]2CC[C@]1(C)C2(C)C
inactive: Potency [1] | Potency [2] | Potency [3] | Potency [4] | Potency [5]
